Reference: PubChem BioAssay AID489028 (Sanford-Burnham Center for Chemical Genomics, 2010)
Screen size: about 10,000 compounds; about 5,600 (56%) were called active. No stated cut-off is given here; in the data, active means inhibition above about 40%; inactive means the rest. So high a share suggests a set chosen from earlier hits. Only a sample is shown.

target: Protein Mdm4 (Homo sapiens) + E3 ubiquitin-protein ligase Mdm2 (Homo sapiens) (UniProt O15151+Q00987); assay: Mdm2-MdmX complex disruptors, retested hits, confirmation, luminescence, single concentration (AID 489028); settings: Mdm2-MdmX binding, luminescent assay; at 8 µM; active compounds read high
Sequence (O15151 whole entry, looked up): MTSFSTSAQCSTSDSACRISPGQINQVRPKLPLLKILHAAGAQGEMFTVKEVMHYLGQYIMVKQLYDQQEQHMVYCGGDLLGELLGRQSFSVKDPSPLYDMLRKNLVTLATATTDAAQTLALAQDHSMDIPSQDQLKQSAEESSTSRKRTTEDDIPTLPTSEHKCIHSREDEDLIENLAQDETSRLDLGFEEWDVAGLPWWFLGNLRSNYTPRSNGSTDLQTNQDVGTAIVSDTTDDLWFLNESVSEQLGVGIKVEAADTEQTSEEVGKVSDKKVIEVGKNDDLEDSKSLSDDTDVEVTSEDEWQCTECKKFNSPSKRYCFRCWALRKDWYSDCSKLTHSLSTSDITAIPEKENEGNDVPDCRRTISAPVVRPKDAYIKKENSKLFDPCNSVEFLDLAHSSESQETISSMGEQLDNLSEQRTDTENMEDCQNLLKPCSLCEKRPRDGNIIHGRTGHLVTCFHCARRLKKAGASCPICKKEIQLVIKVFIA
Sequence (Q00987 whole entry, looked up): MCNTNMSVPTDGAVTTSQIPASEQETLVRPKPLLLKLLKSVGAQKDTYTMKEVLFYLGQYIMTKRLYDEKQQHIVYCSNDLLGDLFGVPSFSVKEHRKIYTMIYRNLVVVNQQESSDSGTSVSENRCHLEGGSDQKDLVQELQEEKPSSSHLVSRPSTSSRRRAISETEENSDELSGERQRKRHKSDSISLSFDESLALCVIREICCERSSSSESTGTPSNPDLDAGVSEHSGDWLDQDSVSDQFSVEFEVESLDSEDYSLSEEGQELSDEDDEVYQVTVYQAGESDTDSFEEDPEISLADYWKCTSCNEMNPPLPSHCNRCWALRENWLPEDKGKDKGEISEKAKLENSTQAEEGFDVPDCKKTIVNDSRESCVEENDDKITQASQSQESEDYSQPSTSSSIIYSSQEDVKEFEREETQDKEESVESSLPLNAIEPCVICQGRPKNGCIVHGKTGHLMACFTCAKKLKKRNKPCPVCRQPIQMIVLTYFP

inhibition, active:
CC(Nc1nc(C(F)(F)F)nc2ccccc12)c1cccs1 (stereo unspecified) 50.4%, N#Cc1cccc(NC(=O)COC(=O)c2ccccc2C(=O)c2ccc(Cl)c([N+](=O)[O-])c2)c1 98.9%, CCN(CC)c1ccc(/C=N/NC(=O)c2cnccn2)c(O)c1 79%, C/C(=N\NC(=O)c1ccccc1F)c1ccccn1 41.9%, Cc1ccc(C2CC(=O)NC(SCC(=O)OCc3ccccc3)=C2C#N)o1 (stereo unspecified) 44.5%, Cc1cccc(NS(=O)(=O)c2ccc(-c3cnc(C4CC4)o3)cc2)c1 47%, CCCCCCCCCCOC(=O)Cn1c(COc2ccc(C)cc2)[n+](C)c2ccccc21 74.3%, CCOC(=O)c1c(-c2cccc(C)c2)csc1NC(=O)c1c(-c2ccccc2)noc1C 92.6%, CC[n+]1cc(C)ccc1/C=C/c1ccc(N(C)C)cc1 53.6%, O=C(CCCN1C(=O)/C(=C/c2ccccc2)SC1=S)Nc1ccc(O)cc1 93.9%, COc1ccc(/C=C2\SC(=S)N(CCC(=O)Nc3ccccn3)C2=O)cc1OC 54.1%, CCCc1nc2c(c(=O)c3ccccc3n2C)c(=O)n1C1CCCCCC1 87.2%, O=C(Nc1ccccc1Cl)/C(Cl)=C(\Cl)S(=O)c1ccccc1 (stereo unspecified) 100%, COc1ccc2c(c1OC)C(=O)OC2Nc1nc(-c2ccccc2)cs1 (stereo unspecified) 73.8%, Oc1ccc(/C=N/Nc2nc(-c3ccccc3F)nc3ccccc23)c(O)c1 54.6%, Oc1ccc(Br)cc1/C=N/Nc1ccccn1 87.7%, CCOc1ccc(-c2cc(C(=O)N/N=C/c3ccc(O)cc3)c3ccccc3n2)cc1 76.8%, COc1cccc(/C=N/NC(=O)c2[nH]nc3c2CCc2ccccc2-3)c1O 83.7%, Cc1noc(C)c1-c1ccc2ncnc(NC(C)c3ccco3)c2c1 (stereo unspecified) 46.5%, COc1ccccc1N(CC(=O)N/N=C(\C)c1ccccc1O)S(=O)(=O)c1ccc(C)cc1 60.6%, CCc1nc(C)cn1S(=O)(=O)c1cc([N+](=O)[O-])ccc1Cl 50.9%, N=c1c2c(-c3ccccc3)c(-c3ccccc3)n(Cc3ccccc3)c2ncn1CCCO 62.9%, OCCCNc1nccc(-c2cc(Nc3cccc(Cl)c3)ncn2)n1 99.8%, Oc1ccccc1N1CCN(c2ncnc3sc(-c4ccccc4)cc23)CC1 58%, CCCCNC(=O)C(C)N(CCN(C)C)C(=O)CCCCCN1C(=O)NC(c2ccc(Cl)cc2)C(C(=O)OCc2ccccc2)=C1C (stereo unspecified) 49.5%, CC[C@]1(O)CC2CN(CCc3c([nH]c4ccccc34)[C@@](C(=O)OC)(c3cc4c(cc3OC)N(C=O)[C@H]3[C@@](O)(C(=O)OC)[C@H](OC(C)=O)[C@]5(CC)C=CCN6CC[C@]43[C@@H]65)C2)C1 (stereo partly specified) 58.4%, O=C1[C@H]2[C@@H](c3ccc(F)cc3)N3C(=O)N(c4ccc(C(F)(F)F)cc4)C(=O)[C@@]3(Cc3ccccc3)[C@H]2C(=O)N1C1CCCCC1 100%, Cc1cccc(NC(=O)c2nc(S(=O)(=O)Cc3ccccc3)ncc2Cl)c1 95.2%, COc1ccc(C2CC(c3ccccc3)=NN2C(=O)c2ccc(Cl)c([N+](=O)[O-])c2)cc1 (stereo unspecified) 46.1%, O=C(NC(Nc1nc2ccc([N+](=O)[O-])cc2s1)(C(F)(F)F)C(F)(F)F)c1ccccc1 98.5%, CCn1cc(CN2CCC(C(=O)Nc3cccc(-c4cccc(Cl)c4)c3)CC2)c(C)n1 48%, Cc1cccc(CS(=O)(=O)c2ncc(Cl)c(C(=O)Nc3ccc(F)cc3)n2)c1 75.5%, COc1ccc(CCn2c(=N)c(C(=O)NCC3CCCO3)cc3c(=O)n4cccc(C)c4nc32)cc1OC (stereo unspecified) 48.1%, O=[N+]([O-])c1ccc(Oc2ccc(F)cc2Br)c2ccncc12 53.5%, O=C(CCCN1C(=O)/C(=C/c2ccco2)SC1=S)Nc1ccccc1 70.8%

inhibition, inactive:
CS(=O)(=O)c1ccc2nc(NC(=O)c3ccc(N4CCCC4=O)cc3)sc2c1 7.9%, O=C(NNc1ccccc1Cl)C(O)(c1cccc(C(F)(F)F)c1)c1cccc(C(F)(F)F)c1 36.2%, O=C(Nc1nnc(-c2ccccc2F)s1)c1ccccc1F -82.2%, CCCn1nc(C(=O)Nc2ccc3nc(C)sc3c2)c2ccccc2c1=O 24.9%, CCCC(=O)Nc1ccc(C(=O)N/N=C/c2ccc[nH]2)cc1 6.9%, O=C(Nc1ccc(-c2csc(Nc3cccc(C(F)(F)F)c3)n2)cc1)c1cccc(C(F)(F)F)c1 -10.4%, CC(=O)Nc1ccc(NC(=O)C2CCCN(S(=O)(=O)c3ccc(Cl)cc3)C2)cc1 (stereo unspecified) 3.65%, CN(C)CCCN(C(=O)c1ccc(S(=O)(=O)N2CCCc3ccccc32)cc1)c1nc2ccc(F)cc2s1 29.9%, CCN1CCN(c2ccc(S(=O)(=O)N3CCCCC3)cc2NC(=O)Cc2c(Cl)cccc2Cl)CC1 30.6%, N#Cc1c(N)nc2c3c(sc(=N)c2c1N)NC(=O)CC3c1ccccc1Cl (stereo unspecified) 2.45%, O=C(Nc1cccc(-c2cccc(Cl)c2)c1)C1CCN(C2CCC2)CC1 31.5%, CCn1cc(CN2CCC(C(=O)Nc3cccc(-c4cccc(Cl)c4)c3)CC2)cn1 31.9%, COC(=O)c1cc(NC(=O)c2nn(C)c(=O)c3ccccc23)cc(C(=O)OC)c1 3.8%, C=C(C)COc1ccc(-c2n[nH]c(C)c2-c2ccccc2)c(O)c1 2.2%, Cc1ccc(OCC(O)CN2CCN(CC(O)COc3ccc(C)cc3Cl)CC2)c(Cl)c1 (stereo unspecified) 35.6%, COc1ccccc1N1CCN(c2ncnc3sc(C)c(-c4ccccc4)c23)CC1 25.6%, O=C(/C=C/c1ccccc1)Nc1nnc(SCC(=O)c2ccc3ccccc3c2)s1 2.95%, CCCCN1C(=O)/C(=C/C=C2/C=Cc3ccccc3N2CC)SC1=S 22.4%, Cc1cc(C)nc(S/C=C/C(=O)c2ccccc2)n1 32.4%, Fc1ccc(CNc2nc3ccccc3n3nnnc23)cc1 9.85%, Cc1cc2oc3ccc(NCCC4CCCN4C)cc3c(=O)c2cc1C (stereo unspecified) 1.8%
